# Results from PubChem BioAssay AID1402 (National Center for Advancing Translational Sciences (NCATS), 2008).
# Inconclusive results are not listed. Calls of active or inactive are those of the source. Calls come from the whole dose curve; as a rule, active = well fitted curve in the direction sought with a large enough effect in the signal ratio; inconclusive = small, poorly fitted or top-dose-only effect, or effect the other way, or a change in a side signal; inactive = no such curve, though single readings can be large or run the other way; the % refers to the signal ratio.
# Biological target: Lutropin-choriogonadotropic hormone receptor (Homo sapiens) (UniProt P22888)
# Sequence (P22888 whole entry, looked up): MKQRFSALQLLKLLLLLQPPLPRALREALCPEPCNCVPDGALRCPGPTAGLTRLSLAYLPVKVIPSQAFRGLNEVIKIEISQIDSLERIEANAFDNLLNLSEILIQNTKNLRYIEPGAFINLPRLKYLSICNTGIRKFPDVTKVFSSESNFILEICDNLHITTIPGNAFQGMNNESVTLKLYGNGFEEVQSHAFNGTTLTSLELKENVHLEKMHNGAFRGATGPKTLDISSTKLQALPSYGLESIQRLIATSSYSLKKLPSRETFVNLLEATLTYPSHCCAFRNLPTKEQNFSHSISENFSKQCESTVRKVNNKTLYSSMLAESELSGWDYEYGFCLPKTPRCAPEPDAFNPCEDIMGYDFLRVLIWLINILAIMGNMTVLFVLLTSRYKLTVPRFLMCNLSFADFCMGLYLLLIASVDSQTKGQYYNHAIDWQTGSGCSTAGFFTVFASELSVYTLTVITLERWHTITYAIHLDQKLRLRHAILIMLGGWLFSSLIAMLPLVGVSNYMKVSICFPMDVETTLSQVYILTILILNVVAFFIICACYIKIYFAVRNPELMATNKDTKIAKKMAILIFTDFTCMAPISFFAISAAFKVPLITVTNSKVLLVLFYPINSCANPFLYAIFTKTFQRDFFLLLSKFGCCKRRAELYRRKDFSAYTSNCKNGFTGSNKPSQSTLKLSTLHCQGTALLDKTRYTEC
# Assay: Counterscreen for Agonists of Thyroid Stimulating Hormone Receptor: HTRF Activity in a Luteinizing Hormone Receptor Cell Line
# Conditions: HEK293-LHR cells, cAMP HTRF ratio, 30 min; series mostly up to 91.7 µM
# Excerpt: NIH Chemical Genomics Center [NCGC] NIH Molecular Libraries Screening Centers Network [MLSCN] MLSCN Grant: 1 X01 MH080680-01 PI Name: Dr. Marvin Gershengorn, NIH NCGC Assay Overview: Confirmation of Thyroid Stimulating Hormone Receptor Agonists TSH is an alpha/beta heterodimeric glycoprotein hormone secreted from the anterior pituitary gland which belongs to the glycoprotein hormone family. The actions of TSH are mediated by a seven-transmembrane receptor, which upon TSH binding couples preferentially to the G-alpha (s) protein (Gs), resulting in activation of adenylate cyclase and increase in cyclic adenosine 3', 5' monophosphate (cAMP). The TSH receptor (THSR) is mainly expressed in thyroid follicular cells and regulates their growth and function. […] In order to confirm specificity of the compounds to the TSHR, a confirmatory assay was conducted on a similar family member, the Luteinizing Hormone (LH) receptor, transfected into a HEK 293 cell line, using an orthogonal detection technology to measure cAMP stimulation: antibody-based Homogeneous Time Resolved Fluorescence (HTRF).
# NCGC Assay Protocol Summary: Homogeneous Time Resolved Fluorescence (HTRF) cAMP Assay. […] Plates were measured using the Envision plate reader (PerkinElmer, Boston, MA) with excitation at 330 nm and emissions of 615 nm and 660 nm. […]
row,SMILES,outcome
1,C=CCN1C(=O)C2(C(C(=O)OC)=C(N)Oc3c2c(=O)oc2ccccc32)c2ccccc21 (configuration not stated),inactive
2,CCOC(=O)C1=C(N)Oc2c(c(=O)oc3ccccc23)C12C(=O)N(C)c1ccccc12 (configuration not stated),inactive
